Experimental findings from PubChem BioAssay (Tox21) are described below.

Assay [1] in a line: Caspase-3/7 induction in HepG2 cells by small molecules, qHTS assay (AID 1346978). Further: nearly all actives have a fitted effect of over 15% in size. Further: potency means the concentration at half of the fitted maximal effect. The gist of the method: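 Wild-type HepG2 cells (2,000/well) were settled 5 h at 37 C, 5% CO2, then exposed to compounds in DMSO for 17 h. Caspase-3/7 activity was read by luminescence 30 min after adding Caspase-Glo 3/7 reagent at room temperature.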
(In qHTS, concentration-response curves come from the screen itself.)

A short description of assay [2]: Caspase-3/7 induction in CHO-K1 cells by small molecules, qHTS cell viability counter screen (AID 1346979). Further: nearly all actives have a fitted effect of over 35% in size. Further: potency means the concentration at half of the fitted maximal effect. The gist of the method:
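Multiplexed with Caspase-Glo 3/7 in CHO-K1 cells, this counter screen added CellTiter-Fluor after 16hr of compound exposure and recorded fluorescence 1hr later.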

Assay [3] in a line: Caspase-3/7 induction in HepG2 cells by small molecules, qHTS cell viability counter screen (AID 1346981). Further: series mostly up to about 92 µM; nearly all actives have a fitted effect of over 30% in size. The gist of the method:
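In this quantitative HTS counter screen, compounds delivered in DMSO were left on unmodified HepG2 cells for 16 hr at 37 C. Viability was then determined fluorometrically with CellTiter-Fluor, in parallel with caspase-3/7 induction in the same wells.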

The target of assay [4] is Nuclear receptor subfamily 1 group I member 2 (Homo sapiens) (UniProt O75469). Put plainly: Human pregnane X receptor (PXR) small molecule agonists, qHTS assay (AID 1346982). Further: nearly all actives have a fitted effect of over 35% in size. Further: potency means the concentration at half of the fitted maximal effect. The gist of the method: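 Reporter HepG2 cells expressing PXR-Luc are cultured in charcoal-stripped FBS (5%), treated with compounds for 24 hr at 37 C, and assayed by ONE-Glo luminescence after 30 min at room temperature.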

For assay [5], the target named is Acetylcholinesterase (Homo sapiens) (UniProt P22303). Put plainly: Acetylcholinesterase (AChE) small molecule antagonists: colormetric cell-based qHTS assay (AID 1347395; calls by dose curve; further: nearly all actives have a fitted effect of over 30% in size; further: potency means the concentration at half of the fitted maximal effect). The gist of the method: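 In this cell-based qHTS, attached SH-SY5Y cells were treated with test chemicals for 30 min, after which acetylthiocholine hydrolysis was followed by DTNB colour development over 90 min at 37 C.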

For assay [6] the target is unchanged. Put plainly: Acetylcholinesterase (AChE) small molecule antagonists: enzyme-based qHTS assay (AID 1347397; calls by dose curve; further: nearly all actives have a fitted effect of over 55% in size; further: potency means the concentration at half of the fitted maximal effect). The following applies: Potency: AChE enzyme activity inhibition. The gist of the method: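 Tox21 library chemicals are tested in qHTS format against recombinant human AChE. The enzyme, dispensed at 50 mU/mL, sits with compound for 30 min at room temperature. A DTNB–acetylthiocholine cocktail follows, and colour is read after 10 min.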

For assay [7] the target is unchanged. Put plainly: Acetylcholinesterase (AChE) small molecule antagonists: fluorescence cell-based qHTS assay (AID 1347398; calls by dose curve; further: nearly all actives have a fitted effect of over 50% in size). The following applies: Potency: AChE activity. The gist of the method:
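Cellular AChE inhibition: SH-SY5Y cells treated with test chemical for 30 min at 37 C, then acetylthiocholine hydrolysis followed over 40 min at room temperature via thiocholine-reactive Thiolite Green fluorescence (490/520 nm).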

Assay [8] has the same target. The experiment in a line: Acetylcholinesterase (AChE) small molecule antagonists: enzyme-based qHTS assay with human liver microsomes (AID 1347399; calls by dose curve; further: nearly all actives have a fitted effect of over 60% in size). The following applies: Potency: qHTS inhibition. The gist of the method: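 Recombinant human AChE (50 mU/mL in the enzyme mix) and human liver microsomes (0.25 mg/mL final) were preincubated with compound and NADPH (0.25 mg/mL final) for 30 min at 37 C. Acetylthiocholine/DTNB was then added; thiocholine was read colorimetrically after 10 min at room temperature.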

The target of assay [9] is Cytochrome P450 2D6 (Homo sapiens) (UniProt P10635). Put plainly: Cytochrome P450 Family 2 Subfamily D Member 6 (CYP2D6) small molecule antagonists: luciferase reporter qHTS assay (AID 1671196). Further: nearly all actives have a fitted effect of over 50% in size. Further: potency means the concentration at half of the fitted maximal effect. The gist of the method:
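Test chemicals meet CYP2D6 plus proluciferin substrate (10 min, RT); NADPH regenerating solution then drives turnover for 1 h. Detection reagent halts the reaction; luminescence measured after 20 min.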

Assay [10] deals with Cytochrome P450 2C19 (Homo sapiens) (UniProt P33261). The experiment in a line: Cytochrome P450 Family 2 Subfamily C Member 19 (CYP2C19) small molecule antagonists: luciferase reporter qHTS assay (AID 1671197). Further: nearly all actives have a fitted effect of over 65% in size. Further: potency means the concentration at half of the fitted maximal effect. The gist of the method:
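Quantitative high-throughput screen of the Tox21 library using CYP2C19 with proluciferin substrate. Reaction: NADPH regeneration, 37C, 1 h, after 10 min compound preincubation at room temperature. Readout: luminescence.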
(In general: In a reporter assay the amount or activity of a reporter protein is the signal.)

In assay [11] the target is Cytochrome P450 2C9 (Homo sapiens) (UniProt P11712). Put plainly: Cytochrome P450 Family 2 Subfamily C Member 9 (CYP2C9) small molecule antagonists: luciferase reporter qHTS assay (AID 1671198). Further: nearly all actives have a fitted effect of over 50% in size. Further: potency means the concentration at half of the fitted maximal effect. The gist of the method:
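CYP2C9 activity was measured with a P450-Glo proluciferin substrate. Enzyme–substrate mix was held with compound for 10 min at room temperature, then NADPH regeneration solution was added for 1 h at 37C. Luciferin product was read as luminescence.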

In assay [12] the target is Cytochrome P450 3A4 (Homo sapiens) (UniProt P08684). Put plainly: Cytochrome P450 Family 3 Subfamily A Member 4 (CYP3A4) small molecule antagonists: luciferase reporter qHTS assay (AID 1671201). Further: nearly all actives have a fitted effect of over 50% in size. Further: potency means the concentration at half of the fitted maximal effect. The gist of the method:
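Room-temperature assay throughout: 10 min compound–enzyme/substrate preincubation, 1 h reaction after NADPH regeneration solution, 20 min detection. Luciferin formed from proluciferin substrate is quantified by luminescence.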

Assay [13] is described as follows: Caspase-3/7 induction in CHO-K1 cells by small molecules, qHTS assay (AID 1346980). Further: nearly all actives have a fitted effect of over 15% in size. Further: potency means the concentration at half of the fitted maximal effect. The gist of the method:
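Wild-type cells were seeded at 1,500 per well and settled 5 hr at 37 C, 5% CO2, then exposed to DMSO-dissolved compounds for 17 hr. Caspase-Glo 3/7 reagent was added, and luminescence was read after 30min at room temperature.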

In assay [14] the target is Cytochrome P450 1A2 (Homo sapiens) (UniProt P05177). Put plainly: Cytochrome P450 Family 1 Subfamily A Member 2 (CYP1A2) small molecule antagonists: luciferase reporter qHTS assay (AID 1671199). Further: nearly all actives have a fitted effect of over 50% in size. Further: potency means the concentration at half of the fitted maximal effect. The gist of the method:
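Steps: enzyme-substrate mix dispensed; test compounds and furafylline control pinned in; 10 min room temperature; NADPH regeneration solution added, 1 h; reaction stopped with luciferin detection reagent; luminescence read after 20 min.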

The target in assay [15] is Voltage-gated inwardly rectifying potassium channel KCNH2 (Homo sapiens) (UniProt Q12809). The experiment in a line: Human Ether-a-go-go-Related Gene (hERG) channel small molecule antagonists: fluorescence cell-based qHTS assay (AID 1671200). Further: nearly all actives have a fitted effect of over 50% in size. Further: potency means the concentration at half of the fitted maximal effect. The gist of the method:
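Cell line hERG-U2OS; dye FluxOR II, 1 h RT dark; Tl+ stimulus; ex 480/em 540 nm, read each second for 2 min.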
On the technique in general: The hERG channel carries a current that helps repolarise heart muscle cells.

Where “and” joins values, the source holds several entries; their conditions need not be identical. Equal values may be shown once. Records with an inconclusive call do not appear. Calls of active or inactive are those of the source. Unless noted, the call rests on the fitted dose curve; in most records, active means well fitted curve in the direction sought with a large enough effect in the repeat runs; inconclusive means weak or mixed curves; inactive means no such curve, though single readings can be large; an effect the other way counts as inactive or inconclusive.

Chain of Cytochrome P450 2C9 (Homo sapiens) (P11712 whole entry, looked up): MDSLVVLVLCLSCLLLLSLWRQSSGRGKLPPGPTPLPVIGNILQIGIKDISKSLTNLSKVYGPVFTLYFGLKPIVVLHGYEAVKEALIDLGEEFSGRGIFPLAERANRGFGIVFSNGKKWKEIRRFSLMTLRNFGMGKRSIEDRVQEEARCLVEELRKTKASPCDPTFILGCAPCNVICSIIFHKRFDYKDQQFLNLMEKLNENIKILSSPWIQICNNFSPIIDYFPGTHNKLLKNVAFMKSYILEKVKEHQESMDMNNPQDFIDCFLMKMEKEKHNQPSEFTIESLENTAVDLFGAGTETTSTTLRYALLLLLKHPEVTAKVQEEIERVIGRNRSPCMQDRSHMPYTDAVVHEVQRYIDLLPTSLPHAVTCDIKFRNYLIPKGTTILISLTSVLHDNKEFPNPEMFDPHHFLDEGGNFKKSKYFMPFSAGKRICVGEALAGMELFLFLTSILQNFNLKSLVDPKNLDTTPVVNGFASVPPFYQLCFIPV
Chain of Cytochrome P450 2C19 (Homo sapiens) (P33261 whole entry, looked up): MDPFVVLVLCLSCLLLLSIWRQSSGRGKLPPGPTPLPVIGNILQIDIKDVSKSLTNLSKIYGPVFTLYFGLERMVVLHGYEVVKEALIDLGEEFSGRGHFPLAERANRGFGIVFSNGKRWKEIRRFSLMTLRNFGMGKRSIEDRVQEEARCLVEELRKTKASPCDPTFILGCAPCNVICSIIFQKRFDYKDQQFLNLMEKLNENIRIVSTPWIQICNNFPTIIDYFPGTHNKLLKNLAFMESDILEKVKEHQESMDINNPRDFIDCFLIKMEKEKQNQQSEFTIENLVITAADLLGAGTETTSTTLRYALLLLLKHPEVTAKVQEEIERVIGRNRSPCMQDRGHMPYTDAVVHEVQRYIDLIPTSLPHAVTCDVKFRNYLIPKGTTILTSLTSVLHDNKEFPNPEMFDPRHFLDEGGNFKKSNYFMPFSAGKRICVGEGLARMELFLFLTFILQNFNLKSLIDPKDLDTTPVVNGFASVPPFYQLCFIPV
Chain of Cytochrome P450 3A4 (Homo sapiens) (P08684 whole entry, looked up): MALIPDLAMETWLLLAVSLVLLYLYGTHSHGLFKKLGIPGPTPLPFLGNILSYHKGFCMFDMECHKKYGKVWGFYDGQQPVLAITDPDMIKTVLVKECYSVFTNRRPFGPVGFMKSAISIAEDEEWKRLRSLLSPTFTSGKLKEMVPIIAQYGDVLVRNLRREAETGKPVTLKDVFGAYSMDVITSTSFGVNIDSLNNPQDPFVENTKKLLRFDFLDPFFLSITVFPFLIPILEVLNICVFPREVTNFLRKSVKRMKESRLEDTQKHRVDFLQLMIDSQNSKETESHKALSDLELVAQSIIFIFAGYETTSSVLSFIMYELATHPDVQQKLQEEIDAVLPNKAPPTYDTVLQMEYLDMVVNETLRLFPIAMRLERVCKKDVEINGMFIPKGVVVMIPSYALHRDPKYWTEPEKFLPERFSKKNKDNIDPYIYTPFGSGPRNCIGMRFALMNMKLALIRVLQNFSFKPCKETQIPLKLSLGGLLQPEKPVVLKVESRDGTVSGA
Chain of Acetylcholinesterase (Homo sapiens) (P22303 whole entry, looked up): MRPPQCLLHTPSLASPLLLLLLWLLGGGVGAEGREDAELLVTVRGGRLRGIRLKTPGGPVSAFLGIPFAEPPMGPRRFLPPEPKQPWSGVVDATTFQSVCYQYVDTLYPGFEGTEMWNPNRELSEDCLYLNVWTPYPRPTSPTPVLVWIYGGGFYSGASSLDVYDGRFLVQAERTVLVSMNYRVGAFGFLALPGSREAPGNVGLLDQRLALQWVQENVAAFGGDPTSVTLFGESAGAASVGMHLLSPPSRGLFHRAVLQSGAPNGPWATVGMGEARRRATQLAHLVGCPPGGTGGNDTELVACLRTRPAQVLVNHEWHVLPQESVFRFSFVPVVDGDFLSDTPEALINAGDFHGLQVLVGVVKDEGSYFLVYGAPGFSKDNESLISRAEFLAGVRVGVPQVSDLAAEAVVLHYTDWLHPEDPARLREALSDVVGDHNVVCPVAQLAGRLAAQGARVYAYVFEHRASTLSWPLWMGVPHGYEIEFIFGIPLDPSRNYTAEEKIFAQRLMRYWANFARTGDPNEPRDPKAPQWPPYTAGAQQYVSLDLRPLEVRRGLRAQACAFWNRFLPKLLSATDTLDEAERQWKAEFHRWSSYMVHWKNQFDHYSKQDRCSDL
Chain of Cytochrome P450 2D6 (Homo sapiens) (P10635 whole entry, looked up): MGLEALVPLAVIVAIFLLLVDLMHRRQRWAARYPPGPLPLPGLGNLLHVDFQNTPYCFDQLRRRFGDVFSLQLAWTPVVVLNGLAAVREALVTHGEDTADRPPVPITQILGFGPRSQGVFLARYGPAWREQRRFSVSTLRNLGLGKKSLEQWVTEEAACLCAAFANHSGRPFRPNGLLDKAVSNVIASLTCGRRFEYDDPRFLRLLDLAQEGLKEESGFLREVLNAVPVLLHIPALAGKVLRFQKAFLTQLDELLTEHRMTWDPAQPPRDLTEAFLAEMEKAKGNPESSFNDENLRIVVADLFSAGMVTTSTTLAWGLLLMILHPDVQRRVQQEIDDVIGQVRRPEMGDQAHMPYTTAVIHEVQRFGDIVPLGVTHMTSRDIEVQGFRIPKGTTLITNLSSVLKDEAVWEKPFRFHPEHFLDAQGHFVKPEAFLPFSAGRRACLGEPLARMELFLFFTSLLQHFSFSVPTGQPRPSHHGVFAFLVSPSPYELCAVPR
Chain of Voltage-gated inwardly rectifying potassium channel KCNH2 (Homo sapiens) (Q12809 whole entry, looked up): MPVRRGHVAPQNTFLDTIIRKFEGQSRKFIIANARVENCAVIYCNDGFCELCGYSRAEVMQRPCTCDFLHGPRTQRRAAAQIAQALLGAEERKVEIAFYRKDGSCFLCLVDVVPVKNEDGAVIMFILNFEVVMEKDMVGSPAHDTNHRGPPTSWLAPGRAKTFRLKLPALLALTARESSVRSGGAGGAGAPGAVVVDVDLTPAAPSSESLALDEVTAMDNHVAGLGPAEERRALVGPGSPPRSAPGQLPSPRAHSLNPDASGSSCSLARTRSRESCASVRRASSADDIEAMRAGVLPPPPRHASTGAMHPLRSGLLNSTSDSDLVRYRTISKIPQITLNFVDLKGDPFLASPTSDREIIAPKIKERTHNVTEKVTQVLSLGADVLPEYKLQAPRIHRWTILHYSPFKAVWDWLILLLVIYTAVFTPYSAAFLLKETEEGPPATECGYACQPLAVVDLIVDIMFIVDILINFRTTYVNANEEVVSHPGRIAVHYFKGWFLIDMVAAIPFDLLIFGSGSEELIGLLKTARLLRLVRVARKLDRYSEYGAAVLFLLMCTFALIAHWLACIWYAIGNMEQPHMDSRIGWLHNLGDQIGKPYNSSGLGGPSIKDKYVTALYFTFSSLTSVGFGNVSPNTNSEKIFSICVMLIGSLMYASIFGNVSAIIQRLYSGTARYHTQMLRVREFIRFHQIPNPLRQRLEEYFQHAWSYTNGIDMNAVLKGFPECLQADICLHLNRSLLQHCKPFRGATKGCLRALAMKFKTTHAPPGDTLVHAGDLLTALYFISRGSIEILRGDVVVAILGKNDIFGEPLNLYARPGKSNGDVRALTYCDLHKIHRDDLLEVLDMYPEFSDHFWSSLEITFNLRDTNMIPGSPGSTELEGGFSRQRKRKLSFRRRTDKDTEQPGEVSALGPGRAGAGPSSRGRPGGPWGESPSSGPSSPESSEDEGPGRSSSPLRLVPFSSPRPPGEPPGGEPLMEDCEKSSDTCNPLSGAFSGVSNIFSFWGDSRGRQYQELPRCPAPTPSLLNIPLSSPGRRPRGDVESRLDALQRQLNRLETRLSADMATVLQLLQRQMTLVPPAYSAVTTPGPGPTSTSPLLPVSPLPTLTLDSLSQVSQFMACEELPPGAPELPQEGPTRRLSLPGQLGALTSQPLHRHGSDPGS
Chain of Cytochrome P450 1A2 (Homo sapiens) (P05177 whole entry, looked up): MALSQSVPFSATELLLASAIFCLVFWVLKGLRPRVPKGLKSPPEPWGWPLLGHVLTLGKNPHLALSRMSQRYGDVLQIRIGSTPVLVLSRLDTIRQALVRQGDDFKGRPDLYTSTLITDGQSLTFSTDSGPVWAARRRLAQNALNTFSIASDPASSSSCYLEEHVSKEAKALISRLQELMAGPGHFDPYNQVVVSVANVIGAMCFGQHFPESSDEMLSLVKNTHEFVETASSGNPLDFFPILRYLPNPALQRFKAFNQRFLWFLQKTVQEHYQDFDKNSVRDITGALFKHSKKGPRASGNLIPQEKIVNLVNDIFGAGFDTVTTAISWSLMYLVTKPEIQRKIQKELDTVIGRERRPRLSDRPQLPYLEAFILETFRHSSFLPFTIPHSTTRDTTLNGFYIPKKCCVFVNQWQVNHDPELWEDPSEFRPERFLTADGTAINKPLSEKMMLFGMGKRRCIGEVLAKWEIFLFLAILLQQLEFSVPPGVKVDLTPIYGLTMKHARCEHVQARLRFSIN
Chain of Nuclear receptor subfamily 1 group I member 2 (Homo sapiens) (O75469 whole entry, looked up): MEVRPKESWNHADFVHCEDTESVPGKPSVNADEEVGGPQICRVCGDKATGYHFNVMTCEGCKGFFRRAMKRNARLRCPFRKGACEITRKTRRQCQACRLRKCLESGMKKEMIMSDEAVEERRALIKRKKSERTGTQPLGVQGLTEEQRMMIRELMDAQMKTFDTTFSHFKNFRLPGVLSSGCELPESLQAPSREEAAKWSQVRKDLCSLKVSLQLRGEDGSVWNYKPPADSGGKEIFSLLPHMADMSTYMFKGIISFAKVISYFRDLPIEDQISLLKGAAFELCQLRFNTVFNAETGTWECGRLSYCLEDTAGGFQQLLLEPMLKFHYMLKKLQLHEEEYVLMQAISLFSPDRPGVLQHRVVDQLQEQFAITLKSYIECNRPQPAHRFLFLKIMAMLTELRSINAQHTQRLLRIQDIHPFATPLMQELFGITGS

With `Cc1cc2c3c(c1)C(c1ccccc1)=N[C@@H](NC(=O)c1ccncc1)C(=O)N3CC2`, the Potency entry in assay [1], in [2], in assay [3], in [5], in [6] and in assay [7] was “inactive” throughout. Also, the Potency result in assay [8] is “inactive”. For the same compound, the Potency in [4] was 13.7 µM (active); in assay [9], 39.9 µM (active); in [10], 25.2 µM (active); in assay [11], 31.7 µM (active); in [12], 1.12 µM (active).
In the case of `CN1CCc2cc3c(cc2C1O)OCO3` (configuration not stated), the Potency result in assay [1], in assay [13], in assay [11] and in assay [15] was “inactive” throughout. In addition, the Potency was 2.01 µM (active) in [9] and 40.2 µM (active) in assay [14].
As for `O.O.O.O.O.O.O.O=S(=O)([O-])[O-].[Co+2]`, the Potency entry in assay [1], in [2], in assay [3] and in assay [15] was “inactive” in each case.
As for `O=[N+]([O-])c1ccccc1-c1ccccc1`, the Potency entry in assay [1], in assay [2], in [4], in assay [5], in [6] and in assay [7] was “inactive” each time. In addition, the Potency entry in assay [8], in assay [9], in assay [15] and in assay [12] was “inactive” throughout. The Potency in [10] is 35.6 µM (active); in assay [11] it was 25.2 µM (active); in [14], 1.59 µM (active).
As to `CCCCC/C=C\C/C=C\C/C=C\C/C=C\CCCC(=O)NCC(=O)O`, the Potency result in assay [1], in assay [3], in assay [4], in [5], in assay [6] and in [7] was “inactive” each time. Besides, the Potency entry in assay [8], in [10], in [14] and in [15] was “inactive” in each case. Further, the values for the Potency in assay [9] and in assay [11] were 15.5 µM (active) and 13.8 µM (active), respectively.
Take `CCCCCCC[CH2][Sn]([Cl])([Cl])[CH2]CCCCCCC`: the Potency in [2] was 54.4 µM (active); in assay [13], 68.5 µM (active); in assay [14] it was 35.6 µM (active). Besides, the Potency result in [3], in [5], in assay [6], in assay [7], in assay [8] and in assay [10] was “inactive” in each case. Further, the Potency entry in [15] and in [12] was “inactive” in each case.
For `N#Cc1c[nH]cc1-c1cccc2c1OC(F)(F)O2`, the Potency in assay [1] was 12.2 µM (active); in [2], 48.6 µM (active); in assay [4], 27.3 µM (active); in [10], 5.64 µM (active); in assay [11] it was 20 µM (active); in [14] it was 1.59 µM (active). Moreover, the Potency entry in assay [6], in assay [7], in assay [8], in [9], in [15] and in assay [12] was “inactive” in each case.
Take `CC(C)(C)c1ccc(OP(=O)(Oc2ccccc2)Oc2ccccc2)cc1`: the Potency entry in assay [1], in assay [13], in assay [3], in [8], in [9] and in assay [12] was “inactive” throughout. In addition, the Potency was 13.8 µM (active) in assay [4]; 31.9 µM (active) in assay [5]; 22.6 µM (active) in assay [6]; 5.06 µM (active) in assay [10]; 5.06 µM (active) in [11]; 16 µM (active) in assay [14]. For the same compound, the Potency in assay [15] is 15.6 µM (active).
As to `N#Cc1c2ccccc2cc2ccccc12`, the Potency entry in assay [1], in assay [13], in assay [5], in assay [6], in [7] and in [8] was “inactive” each time. In addition, the Potency entry in assay [9], in [10] and in [12] was “inactive” in each case. Further, the Potency was 27.3 µM (active) in [4] and 0.2 µM (active) in [14].
For `CCOP(=O)(OCC)Oc1nc(Cl)c(Cl)cc1Cl`, the Potency entry in assay [1], in assay [13], in assay [3] and in assay [15] was “inactive” in each case. Further, the Potency in assay [4] is 54.2 µM (active); in assay [9] it was 5.61 µM (active); in assay [10] it was 3.15 µM (active); in [11], 35.4 µM (active); in assay [14], 1.58 µM (active).
`Clc1ccc(C(c2ccc(Cl)cc2)C(Cl)Cl)cc1`: the Potency result in [1], in assay [3], in [5], in assay [6], in assay [7] and in assay [8] was “inactive” throughout. Besides, the Potency result in [12] is “inactive”. The Potency in [4] is 19.6 µM (active); in assay [9] it was 64.3 µM (active); in assay [10], 181 nM (active) and 113 nM (active); in assay [11], 5.11 µM (active) and 6.33 µM (active); in [14], 6.43 µM (active) and 8.94 µM (active); in assay [15], 24.9 µM (active) and 19.5 µM (active).
Regarding `[Cl-].[Cl-].[Cl-].[Yb+3]`, the Potency result in [1], in assay [2], in assay [13] and in assay [15] was “inactive” each time.
As to `Cc1cc(C2CC2)nc(Nc2ccccc2)n1`, the Potency result in assay [1], in assay [3], in assay [5], in assay [6], in assay [7] and in [8] was “inactive” in each case. In addition, the Potency result in assay [15] and in assay [12] was “inactive” each time. For the same compound, the Potency is 54.5 µM (active) in [4], 39.9 µM (active) in [10], 63.3 µM (active) in assay [11] and 2.52 µM (active) in assay [14].
